Source: PubChem BioAssay
NPR1 antag: antagonists of human natriuretic peptide receptor Npr1 | P16066 | HEK293 hNpr1 GloSensor cGMP, ANP-stimulated luminescence | Potency, µM (highest dose often 46.3 µM), most hits filed as inhibitors | actives 1.6% (n = 76,000); note: nearly all actives have a fitted effect of over 60% in size
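Compound pre-incubated 30 min at room temperature on GloSensor-loaded HEK293 cells stably carrying hNpr1 and the pGS-40F cGMP biosensor. Stimulation uses hNppA at 0.1 nM final; luminescence is taken at baseline and 20 min post-agonist.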
HEK cytotox: HEK 293 cell cytotoxicity | HEK 293 viability, ATP luminescence (CellTiter-Glo), 48-72 h | Potency, µM (top dose mostly 115 µM), hits mostly inhibitors | actives 6.6% (n = 94,000) | AID 1345083; active = well fitted curve in the direction sought with a large enough effect; inconclusive = small, poorly fitted or top-dose-only effect, or another doubt; inactive = no such curve, though single readings can be large; an effect the other way counts as inactive or inconclusive; note: nearly all actives have a fitted effect of over 60% in size
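Viability of HEK 293 cells, plated at 250 cells/well, was judged by cellular ATP after compound treatment for 48 or 72 hr. Luminescence was imaged 10 min after CellTiter-Glo addition at room temperature.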
3T3 cytotox: cytotoxic compounds in NIH 3T3 cells | NIH 3T3 viability, CellTiter-Glo ATP luminescence, 48-72 h | AID 1345082 | actives 4.3% (n = 94,000) | Potency, µM (highest dose often 96.7 µM), hits mostly inhibitors; active = well fitted curve in the direction sought with a large enough effect; inconclusive = small, poorly fitted or top-dose-only effect, or another doubt; inactive = no such curve, though single readings can be large; an effect the other way counts as inactive or inconclusive; note: nearly all actives have a fitted effect of over 55% in size
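NIH 3T3 cells at 400 cells/well received 23 nL of compound by pintool and were incubated 48 or 72 h at 37 °C. Viability was read as ATP-coupled CellTiter-Glo luminescence.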
Luciferase inh: Photinus pyralis luciferase inhibition; P08659; purified P. pyralis luciferase, luminescence, biochemical; Potency, µM (doses to about 115 µM), actives largely listed as inhibitors; actives 2.5% (n = 76,000); active = well fitted curve in the direction sought with a large enough effect; inconclusive = small, poorly fitted or top-dose-only effect, or another doubt; inactive = no such curve, though single readings can be large; an effect the other way counts as inactive or inconclusive; note: nearly all actives have a fitted effect of over 65% in size
Target sequence (P08659 whole entry, looked up): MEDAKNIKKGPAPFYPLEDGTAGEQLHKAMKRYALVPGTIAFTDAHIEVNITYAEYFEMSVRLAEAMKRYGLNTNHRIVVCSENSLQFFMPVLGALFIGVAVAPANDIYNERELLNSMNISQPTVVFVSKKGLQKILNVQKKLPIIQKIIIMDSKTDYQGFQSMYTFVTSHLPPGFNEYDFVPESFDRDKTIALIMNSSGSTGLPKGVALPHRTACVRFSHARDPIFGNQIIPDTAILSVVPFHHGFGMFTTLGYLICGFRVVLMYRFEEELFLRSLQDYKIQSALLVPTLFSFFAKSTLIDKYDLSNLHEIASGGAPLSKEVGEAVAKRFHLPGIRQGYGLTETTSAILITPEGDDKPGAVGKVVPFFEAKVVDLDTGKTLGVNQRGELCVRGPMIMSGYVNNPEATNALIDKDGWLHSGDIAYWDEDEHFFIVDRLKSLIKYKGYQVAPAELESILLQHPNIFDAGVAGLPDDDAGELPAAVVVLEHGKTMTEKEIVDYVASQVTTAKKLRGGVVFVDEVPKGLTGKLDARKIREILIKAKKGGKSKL
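FLuc 10nM, D-luciferin 10uM, ATP 10uM, Mg acetate 10mM, Tris acetate pH 7.5, Tween/BSA; cpd qHTS; enzyme added last; CCD luminescence.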
NPR1 antag cnf: hNpr1 antagonism, confirmation assay; shares compounds with NPR1 antag; HEK293 hNpr1 cGMP GloSensor luminescence, ANP-stimulated; Potency, µM (top dose mostly 57.6 µM), actives largely listed as inhibitors; actives 76% (n = 1,400); AID 1347044; note: nearly all actives have a fitted effect of over 70% in size
NPR2 antag: antagonizes human Npr2, subtype selectivity check; Potency, µM (titrated, usually from 57.6 µM), most hits filed as inhibitors; AID 1347046; shares compounds with NPR1 antag; actives 67% (n = 1,400); HEK293 hNpr2 GloSensor cGMP luminescence, CNP-stimulated; note: nearly all actives have a fitted effect of over 70% in size
FLuc counter: FLuc enzyme inhibition, Npr1 counter-screen; purified FLuc enzyme, luminescence, Km substrate; actives 0.7% (n = 1,400); Potency, µM (series often up to 57.6 µM), actives largely listed as inhibitors; shares compounds with NPR1 antag; active = well fitted curve in the direction sought with a large enough effect; inconclusive = small, poorly fitted or top-dose-only effect, or another doubt; inactive = no such curve, though single readings can be large; an effect the other way counts as inactive or inconclusive
GloSensor ctrl: reduces cGMP signal in GloSensor control cells; AID 1347051; Potency, µM (doses to about 57.6 µM), hits mostly inhibitors; HEK293 GloSensor cGMP, SNP-stimulated, luminescence; actives 69% (n = 1,400); shares compounds with NPR1 antag; note: nearly all actives have a fitted effect of over 70% in size
Numbers stand for hits; – = inactive; ? = inconclusive; · = no result given. This is a sample that favours compounds with a hit; in the whole collection about 11% have one here. Unless noted, calls come from the whole dose curve.

SMILES	NPR1 antag	HEK cytotox	3T3 cytotox	Luciferase inh	NPR1 antag cnf	NPR2 antag	FLuc counter	GloSensor ctrl
O=C(CCC1CCN(c2cc(NC3CC3)ncn2)CC1)N1CCN(c2ccccc2F)CC1	13µM	?	?	–	24µM	22µM	–	24µM
O=C(N[C@H]1CCN2C(=O)c3cc(-c4ccc(F)cc4F)ccc3NC(=O)[C@H]12)c1cccs1	–	?	?	–	?	?	?	–
CCOc1ccc(NC(=O)CCC2CCN(c3cc(NC4CC4)ncn3)CC2)cc1	?	?	–	–	?	?	–	?
Cc1ccc(C)c(-c2ccc(C(=O)NCCCn3ccnc3C(C)C)cn2)c1	?	?	?	–	·	·	·	·
O=C(Cc1c[nH]c2ncc(-c3ccccc3C(F)(F)F)cc12)N1CCOCC1	2µM	?	?	–	4.4µM	8.9µM	–	4µM
O=C(c1ccc2c(c1)OCO2)N1CCC2(CC1)N=C(c1ccc(Br)cc1)NO2	12.6µM	?	?	–	21.7µM	19.3µM	–	17.2µM
O=C(Nc1cccc(C(F)(F)F)c1)c1nc2c(o1)CCN(Cc1ccccc1F)CC2	?	63µM	50µM	–	?	?	–	?
CC(C)NC(=O)N1CCOC2(CCN(C(=O)CCCN)CC2)C1	·	–	–	·	·	·	·	·
O=C(c1ccccc1)N1CCc2nc(C3CC3)nc(-c3ccc(Cl)cc3)c2C1	·	?	–	·	·	·	·	·
Cc1ccc(F)cc1CN1CCOc2cc([S+](=O)([O-])N(C)C)ccc2C1	35µM	40µM	?	–	40µM	40µM	–	35µM
COc1cccc(CN2CCC(Oc3ccc(-c4noc(C5CC5)n4)cc3)C2)c1 (stereo not drawn)	11µM	40µM	?	–	?	?	–	27µM
CS(=O)(=O)N(C1CCOCC1)C1CCN(C(=O)C2CC2)CC1	–	–	–	–	·	·	·	·
Cc1ccc(S(=O)(=O)N2CC(c3nc(-c4ccncc4)no3)C2)cc1	–	?	–	–	·	·	·	·
COc1cc(-c2noc(-c3ncn4c3COC(c3ccc(F)cc3)C4)n2)cc(OC)c1OC (stereo not drawn)	–	?	?	–	·	·	·	·
COCC(=O)NC[C@H]1O[C@H](Cc2cc(-c3ccc(F)cc3)on2)CC[C@@H]1O	–	–	–	–	·	·	·	·
CCOc1ccc(CC(=O)N2CCC(Cc3nc(-c4ccc(OC)cc4)no3)CC2)cc1OCC	16µM	?	?	–	27µM	22µM	–	24µM
CC(C)(C)C(=O)NC[C@H]1O[C@H](Cc2cc(-c3ccc(F)cc3)on2)CC[C@@H]1O	?	?	–	–	?	?	20µM	?
O=C(N[C@H]1CO[C@H]2[C@@H]1OC[C@@H]2Nc1nccc(C2CCCC2)n1)c1ccccc1	28.2µM	63.1µM	–	–	35.3µM	35.3µM	–	39.6µM
COc1ccc(-c2cc(C[C@@H]3CC[C@H](O)[C@@H](CNCc4ccccc4OC)O3)no2)cc1	28µM	32µM	56µM	?	31µM	35µM	?	?
O=C1CO[C@H]2CCN(Cc3cccc(OC(F)(F)F)c3)CC[C@@H]2N1CCN1CCCC1	–	?	?	–	·	·	·	·
COCCNC(=O)[C@@H](C)C1CCc2c(C)cc(OC)c(C)c2[C@@H]1O (stereo partly drawn)	–	?	–	–	·	·	·	·
O=C(NCc1ccccc1F)c1ccc2c(c1)CN(Cc1cccc(F)c1F)CCO2	–	?	?	–	·	·	·	·
COCC1(CNCc2cccc(OC)c2)C[C@@H](O)[C@@H](O)C1 (stereo partly drawn)	–	–	–	–	·	·	·	·
COc1ccc(-c2noc(CC3CCN(C(=O)c4cc(Cl)ccc4F)CC3)n2)cc1	7.1µM	40µM	?	–	9.7µM	11µM	–	9.7µM
O=C1CC2(CCN(C(=O)c3ccc(Cl)cc3)CC2)Oc2ccccc2N1	·	?	–	·	17.2µM	19.3µM	–	12.2µM
SMILES	NPR1 antag	HEK cytotox	3T3 cytotox	Luciferase inh	NPR1 antag cnf	NPR2 antag	FLuc counter	GloSensor ctrl
Cc1ccccc1CN1CCOc2cc([S+](=O)([O-])Nc3nncs3)ccc2C1	–	–	?	–	·	·	·	·
O=C(Cn1nc2n(c1=O)CCCC2)NCc1ccccc1Br	–	–	–	–	·	·	·	·
O=c1n(-c2ccc(C(F)(F)F)cc2)nc2n1CCN(CC1CC1)C2	·	?	–	·	·	·	·	·
O=C(Cc1ccccc1)N1CCC[C@H]1c1nc(-c2ccccc2Cl)no1	–	?	–	–	·	·	·	·
Cc1nn2c(c1-c1ccccc1OCc1ccccc1)N(C(=O)Cc1ccc3c(c1)OCO3)CCC2	8.91µM	79.4µM	12.6µM	–	10.9µM	6.11µM	–	–
Cc1ccncc1-c1c(C)nn2c1N(Cc1cccc(O)c1)CCC2	–	?	?	–	·	·	·	·
COc1ccccc1CN1CCc2nc(C(=O)Nc3cccc(C(F)(F)F)c3)oc2CC1	?	32µM	28µM	–	22µM	24µM	–	24µM
CSCC[C@@H]1NC(=O)c2cc(NC(=O)c3n[nH]c4c3CCC4)ccc2NC1=O	–	–	–	–	·	·	·	·
O=C(Nc1ccc(Oc2ccccc2)cc1)O[C@@H]1CO[C@H]2[C@@H]1OC[C@@H]2NC(=O)c1cnccn1	–	?	–	–	·	·	·	·
CCOc1ccc(CC(=O)N2CCC(Cc3nc(-c4ccc(OC)cc4)no3)CC2)cc1	4.5µM	?	?	–	2.7µM	3.9µM	–	3.4µM
C#CCNC(=O)C[C@@H]1c2nc(NC(=O)c3ccc(OC)cc3)sc2C[C@@H]2[C@](C)(CO)[C@H](O)CC[C@]21C	–	?	?	–	·	·	·	·
CCNc1cc(N2CCC(CCC(=O)N3CCN(c4cccc(OC)c4)CC3)CC2)ncn1	11µM	35µM	?	–	17µM	19µM	–	17µM
Cc1noc(C)c1CN1CCc2nc(C(=O)Nc3cccc(C(F)(F)F)c3)oc2CC1	32µM	?	?	–	28µM	31µM	–	20µM
Cc1nn2c(c1-c1cccnc1N1CCOCC1)N(CC1CCOCC1)CCC2	?	?	35µM	–	?	?	–	?
Cc1noc(C)c1S(=O)(=O)NCC(=O)N1CCCCCCNC(=O)CC1c1ccccc1 (stereo not drawn)	–	–	–	–	·	·	·	·
c1ccc(CCCc2noc(-c3ccc(N4CCOCC4)nc3)n2)cc1	–	?	–	–	·	·	·	·
Clc1cccc(CN2CC[C@H](c3nc4ccccc4[nH]3)C2)c1	25µM	20µM	?	–	40µM	?	–	?
